Hits are enriched below; roughly 4.7% of the tested compounds scored in any of these assays.
ADAM17 inh: inhibitors of human ADAM17; P78536; recombinant ADAM17, EDANS/DABCYL FRET peptide cleavage; inhibition, % at 6.95 µM; 0.83% of 370,000 active; AID 720648;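 active = inhibition above the mean of compounds lying between control limits plus 3 SD, set per campaign, cut at about 8.5% in these data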;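 note: 0% = DMSO-only wells as the low control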
proKLK7 act: activators of human kallikrein-7 zymogen | AID 652039 | purified proKLK7, EDANS-DABCYL substrate fluorescence; 100% is mature enzyme control, 0% vehicle | 0.9% of 370,000 active | P49862 | activation, % at 7 µM;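 active = activation above the mean of all tested compounds plus 3 SD, computed per campaign excluding outliers beyond control limits, cut at about 13% in these data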
rCAG binder: binds r(CAG) RNA repeats. 1.3% of 370,000 active. inhibition, % at 3 µM. AID 651821. r(CAG) RNA repeat, TO-PRO-1 dye displacement fluorescence;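 active = inhibition above the plate cutoff, the mean of all test compounds on that plate plus 3 SD, cut at about 35% in these data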;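 note: 0% = DMSO alone and 100% = 100 µM mitoxantrone as full dye displacement; higher means more dye released from RNA so lower well fluorescence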
DSG3 Ab inh: blocks pemphigus antibody binding to human desmoglein-3; P32926; DSG3-coupled beads, scFv-anti-DSG3-GFP binding, flow cytometry; stronger effect = lower value; binding (percent of control), % at 10 µM; 0.48% of 310,000 active;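 active = binding more than 3 SD below its plate's average and above zero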;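 note: hits lower antibody fragment binding to DSG3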
ADAM10 inh: ADAM10 inhibition, QFRET primary screen. AID 720582. 0.62% of 370,000 active. recombinant ADAM10, EDANS/DABCYL FRET peptide cleavage, 3 h. inhibition, % at 7 µM. O14672;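 active = inhibition above a per-campaign cutoff equal to the mean of compounds falling between control-based bounds plus 3 SD, cut at about 20% in these data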;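 note: 0% = DMSO wells while the 100% control is not disclosed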
Target sequence (O14672 214-748 limits assumed): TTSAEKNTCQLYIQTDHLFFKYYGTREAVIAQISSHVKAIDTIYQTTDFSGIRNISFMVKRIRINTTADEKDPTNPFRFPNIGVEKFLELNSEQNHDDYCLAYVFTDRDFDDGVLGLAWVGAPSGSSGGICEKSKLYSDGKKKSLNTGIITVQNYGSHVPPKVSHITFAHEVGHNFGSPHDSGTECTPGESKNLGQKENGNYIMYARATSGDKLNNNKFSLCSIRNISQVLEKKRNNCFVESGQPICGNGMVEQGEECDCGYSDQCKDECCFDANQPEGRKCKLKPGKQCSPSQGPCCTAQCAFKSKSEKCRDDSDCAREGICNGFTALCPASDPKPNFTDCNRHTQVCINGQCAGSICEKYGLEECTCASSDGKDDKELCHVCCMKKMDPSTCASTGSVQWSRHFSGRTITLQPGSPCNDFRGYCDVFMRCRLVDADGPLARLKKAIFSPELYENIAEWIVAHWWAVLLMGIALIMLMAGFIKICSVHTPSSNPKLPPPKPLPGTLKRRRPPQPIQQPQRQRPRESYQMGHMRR
MPTP block: inhibitors of mitochondrial permeability transition pore; isolated mouse mitochondria, Ca2+ swelling absorbance, 30 min; inhibition, % at 10 µM; 1.4% of 360,000 active; AID 602449;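 active = inhibition of 50% or more, scaled per plate between neutral and stimulator controls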;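 note: 0% = DMSO wells given calcium and 100% = 1 mM EGTA wells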
KLK7 act conf: proKLK7 activation, confirmation | shares compounds with proKLK7 act | purified proKLK7, EDANS-DABCYL substrate fluorescence; scaled: vehicle 0, mature enzyme 100 | activation, % at 7 µM | 68% of 3,200 active;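 active = activation, as change over the incubation, above the mean of all tested compounds plus 3 SD, cut at about 13% in these data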
EDANS-DABCYL int: fluorescence interference counter-screen for KLK7 activators. AID 686952. EDANS-DABCYL substrate fluorescence interference, no enzyme, 4 h; solvent 0%, active enzyme control 100%. activation, % at 7 µM. shares compounds with proKLK7 act. 80% of 3,200 active;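 active = activation above the all-compound mean plus 3 SD, ignoring values outside control-based bounds, cut at about 4.8% in these data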;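 note: value is the 4 h activation minus the activation read at time zero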
An asterisk follows results filed as active; i = inactive; u = inconclusive; x = no result given.

SMILES	ADAM17 inh	proKLK7 act	rCAG binder	DSG3 Ab inh	ADAM10 inh	MPTP block	KLK7 act conf	EDANS-DABCYL int
CN1CCSc2ccc(C(=O)NCc3ccccc3)cc21	i	43*	4	104	i	1	6	24*
NC1=Nc2cccc3cccc1c23	-49	53*	5	113	-130	-2	25*	27*
COC(=O)[C@]12C[C@H](CC(=O)NCc3ccc(OC)c(OC)c3)C(=O)N(CCc3ccc(OC)c(OC)c3)C1=C[C@H](COCc1ccccc1)O[C@@H]2C	-4	0	2	x	4	x	x	x
COc1cc(C2Nc3ccccc3C(=O)N2NS(C)(=O)=O)ccc1O (stereo not given)	-222	27*	-3	103	-485	2	5	6.8*
c1ccc(COc2ncnc3c2ncn3CCCNC2CCN(Cc3ccccc3)CC2)cc1	-6	0	3	113	-10	1	x	x
COC(=O)c1sc(NC(=S)NC(=O)c2ccc(F)cc2)nc1C	-3	0	1	x	-6	x	x	x
COc1ccc(-c2cc3ccc(O)cc3oc2=O)cc1OC	i	42*	3	101	i	0	71*	71*
CN(Cc1ccccc1)C(=O)OCc1cn(Cc2cccc(C(F)(F)F)c2)nn1	2	0	-1	x	11	x	x	x
CC(C)N(C(=O)[C@H]1C[C@H](CC(=O)NC(C)(C)C)C(=O)N2CCc3c([nH]c4cc(-c5ccco5)ccc34)[C@]12C)C(C)C	-74	20*	5	106	-265	-1	12	20*
CCOC(=O)c1cc(-c2cc3ccccc3o2)nc2c1c(=O)[nH]c(=O)n2CCOC	-269	19*	0	104	i	1	-447	-484
COc1ccc(CN2C(=NC(=O)C3CCCO3)SC3CS(=O)(=O)CC32)cc1 (stereo not given)	-2	0	0	u	-4	2	x	x
CCCCN(C)CCn1c(=S)[nH]c2ccc(N3CCOCC3)cc2c1=O	-153	68*	-3	97	i	2	-8	-8
O=C(NCCN1CCOCC1)c1ccc2c(c1)N(Cc1ccccc1)CCS2	i	21*	-4	109	i	-1	-48	-47
CCOC(=O)c1cc2nc(-c3ccco3)cc(C(F)(F)F)n2n1	-180	19*	9	96	i	-8	0	-2
Nc1ccc2c(c1)[nH]c(=O)c1ccccc12	-301	38*	5	x	i	0	49*	47*
CCCCSCCCNC(=S)Nc1ccccc1C	1	0	-5	x	12	2	x	x
COc1ccc(C2=NS(=O)(=O)N(C)C(C(=O)N3CCc4ccccc4C3)=C2)cc1OC	1	3	5	108	-7	1	x	x
CC(C)OCC(O)CN1CCC(Cc2ccccc2)CC1 (stereo not given)	-2	0	-3	84	-5	-1	x	x
COc1cccc(OCc2cc(C(=O)NCC3CCCCC3)no2)c1	-5	0	-1	100	9	-1	x	x
OCCCc1nc2n(n1)C(c1ccccc1)C=C(c1ccc(F)cc1)N2 (stereo not given)	-113	23*	-2	94	-340	-2	38*	74*
COc1ccc(CN(C)C(=O)[C@@H](Cc2ccccc2)NC(=O)[C@H]2O[C@@H](n3ccc(N)nc3=O)[C@H](O)[C@@H]2O)cc1OC	0	0	2	x	4	x	x	x
Cn1c(=O)c2cc(NC(=O)NCCc3ccccc3)ccc2n1Cc1ccccc1	i	8	4	x	i	1	x	x
CCCN1C(=O)c2ccccc2NC1c1ccc(Cl)cc1 (stereo not given)	-333	16*	-1	99	i	0	6	7.0*
